Measurements reported in the supplement of paper PMC12067093, “Discovery and optimisation of a covalent ligand for TRIM25 and its application to targeted protein ubiquitination” (Chemical Science, 2025).
Targets with the largest changes are over-represented here; the source holds about 21,000 in all.

Compound: Cc1cc(ccc1-c1ccccc1)C(=O)N1CCCN(CC1)C(=O)CCl [compound 10]
Assay: probe-labelled cysteine peptide fold change vs DMSO (competition) (log2 fold change); higher = less target engagement (more negative = stronger competition)
Conditions: THP-1, incubation time: 4 h
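Note: competitive profiling in live THP-1 cells: cysteine peptides tagged with an iodoacetamide desthiobiotin (IA-DTB) probe, intensity after compound treatment relative to DMSO-treated cells.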

Target | probe-labelled cysteine peptide fold change (10 µM) | probe-labelled cysteine peptide fold change (50 µM)
GDAP2_Q9NXN4_148_TAAESSLYSCYR (UniProt Q9NXN4) | -0.0153 | 0.00868
FLAD1_Q8NFF5_338_LTLDSEEEGPLEECLAYLTAR (UniProt Q8NFF5) | -0.0485 | 0.177
HELZ_P42694_100_AVLCCMQLK (UniProt P42694) | -0.406 | -1.27
HDAC6_Q9UBN7_539_PATEAELLTCHSAEYVGHLR (UniProt Q9UBN7) | -0.137 | 0.302
GATM_P50440_50_NSCAADDK (UniProt P50440) | -0.478 | -1.27
HK3_P52790_840_AAQLCGAGVAAVVEK (UniProt P52790) | 0.169 | -0.0558
HAUS2_Q9NVX0_89_CHTLQSMNNHLEAVLK (UniProt Q9NVX0) | 0.0751 | -0.239
GABPA_Q06546_69_LQCSLDAHEICLQDIQLDPER (UniProt Q06546) | 0.331 | -0.0571
HDAC8_Q9BY41_153_KDEASGFCYLNDAVLGILR (UniProt Q9BY41) | -0.0393 | 0.0564
GFPT1_Q06210_264_VDSTTCLFPVEEK (UniProt Q06210) | -0.0167 | 0.203
FHOD1_Q9Y613_43_APTCSLDGALPLGAQIPAVHR (UniProt Q9Y613) | -0.105 | 0.425
GLOD4_Q9HC38-2_41_VLRHEEFEEGCK (UniProt Q9HC38) | -0.835 | -1.19
HERC2_O95714_1037_ISSCLDFEQHSR (UniProt O95714) | 0.0441 | 0.321
HELZ_P42694_101_AVLCCMQLK (UniProt P42694) | -0.198 | -1.11
GNAI2_P04899_326_EIYTHFTCATDTK (UniProt P04899) | 0.0663 | -0.0637
HLA-C_P04222_345+364_GGSCSQAASSNSAQGSDESLIACKA (UniProt P04222) | -0.638 | -1.66
GTF2I_P78347_475_MVDQLFCK (UniProt P78347) | -0.213 | 0.51
GCLM_P48507_35+46_CPSTHSEELHDCIQK (UniProt P48507) | -0.112 | -0.843
HERC4_Q5GLZ8_58+60_HTVFVLDDGTVYTCGCNDLGQLGHEK (UniProt Q5GLZ8) | -0.0133 | -1.05
HBS1L_Q9Y450_84_LYSCLDHMR (UniProt Q9Y450) | 0.0793 | -0.0662

Target | probe-labelled cysteine peptide fold change (10 µM) | probe-labelled cysteine peptide fold change (50 µM)
GPATCH1_Q9BRR8_485_AQLSPAAAAGHCSWNMALGGGTATLK (UniProt Q9BRR8) | -0.0776 | -1.25
GNB1_P62873_294_LLLAGYDDFNCNVWDALK (UniProt P62873) | 0.0699 | 0.17
GTF2B_Q00403_34+37_AGDMICPECGLVVGDR (UniProt Q00403) | 0.105 | 0.0895
FRMD8_Q9BZ67_206_LDSFLPAHLCK (UniProt Q9BZ67) | -0.0859 | -0.347
HAUS6_Q7Z4H7_662_VISDCECVPQK (UniProt Q7Z4H7) | 0.0385 | -0.547
HDAC4_P56524_777_LAVGCVVELVFK (UniProt P56524) | 0.157 | 0.082
HEATR3_Q7Z4Q2_57_ECACAGLAR (UniProt Q7Z4Q2) | -1.43 | -4.94
GSTP1_P09211_102_DQQEAALVDMVNDGVEDLRCK (UniProt P09211) | 0.0332 | 1.08
FHL1_Q13642_150_GEDFYCVTCHETK (UniProt Q13642) | 0.107 | -0.0472
HINT1_P49773_38_CLAFHDISPQAPTHFLVIPK (UniProt P49773) | 0.0727 | 0.0613
GATM_P50440_131_KAVAEIEEMCNILK (UniProt P50440) | -0.0751 | -0.22
HDAC10_Q969S8_508_LLCVALGQLDRPPDLAHDGR (UniProt Q969S8) | 0.15 | 0.0528
GBF1_Q92538_1707_IDCFLPHLRDELFK (UniProt Q92538) | -0.0239 | -0.111
GRHPR_Q9UBQ7_29_AADCEVEQWDSDEPIPAK (UniProt Q9UBQ7) | -0.563 | -0.167
GFI1_Q99684_155_GAGLGLFCEPAPEPGHPAALYGPK (UniProt Q99684) | -0.225 | 1.62
FOS_P01100_204_EKLEFILAAHRPACK (UniProt P01100) | 0.0955 | 1.53
HDDC3_Q8N4P3_133_CTPEGWSEHR (UniProt Q8N4P3) | 0.13 | -0.00995
GLRX_P35754_26_VVVFIKPTCPYCR (UniProt P35754) | -1.05 | -3.44
GEMIN5_Q8TEQ6_1421_NEPEVEAEQPLCSSQSQCK (UniProt Q8TEQ6) | 0.068 | -0.124
